# Shiga inhibitor: inhibitors of Shiga toxin in Vero cells. 9.2% of 290,000 active. Vero cells, Shiga toxin protein synthesis inhibition reporter. inhibition, % at 38.7 µM. AID 2315; in the data active = inhibition mostly above about 28%, no sharp cut-off; inactive = mostly below about 43%
# Pf growth 96h: P. falciparum growth inhibition at 96 hour, primary screen for plastid delayed-death inhibitors; Potency, µM (highest dose often 28.7 µM), most hits filed as inhibitors; 6.9% of 320,000 active; P. falciparum luciferase reporter growth, 96 h
#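 Two parasite generations (96 h, 37 C, 5% CO2) of compound exposure in infected erythrocytes (0.05% parasitemia, 2% hematocrit). Luciferase-reporter P. falciparum; decreased luminescence indicates inhibited growth, aimed at apicoplast-acting delayed death.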
# Pf growth 48h: inhibits P. falciparum growth in the first generation, 48 h. P. falciparum luciferase growth in erythrocytes, 48 h. Potency, µM (highest dose often 28.7 µM), most hits filed as inhibitors. 5.9% of 310,000 active
#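 Erythrocytes infected with P. falciparum carrying an integrated firefly luciferase reporter (2% hematocrit, 0.1% parasitemia final) were exposed to compounds in RPMI 1640 with 0.5% Albumax at 37 C, 5% CO2. Growth inhibition was scored as reduced luminescence.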
# CHX counter: affects cycloheximide protein synthesis inhibition readout, counter-screen. 12% of 300,000 active. cell reporter, cycloheximide protein synthesis inhibition counterscreen. max response, %; in the data active = max response mostly above about 13%, no sharp cut-off; inactive = mostly below about 14%; note: read at 38.3 µM for the half of the compounds with a filed dose
# A number is an active result; . = inactive; ? = inconclusive; / = not tested or not shown; [ ] = another dose, or the depositor's remark. Shown are actives, neighbours in structure and some others; about 21% of the full set was active somewhere. Unless noted, calls come from the whole dose curve; as a rule, active = well fitted inhibition curve with a large enough effect; inconclusive = small, poorly fitted or top-dose-only effect, or another doubt; inactive = no such curve, though single readings can be large or run the other way.
SMILES,Shiga inhibitor,Pf growth 96h,Pf growth 48h,CHX counter
CCS(=O)(=O)Nc1cccc(C2=NN(S(=O)(=O)c3ccc(C)cc3)C(c3ccco3)C2)c1 (stereo unspecified),.,?,?,.
O=C(NC(=S)Nc1c(F)cc(F)cc1Br)c1ccc2c(c1)OCCO2,84,.,.,28
O=C(Nc1ccccc1NC(=O)c1ccco1)c1ccco1,.,/,.,.
O=C(Nc1ccc2c(c1)OCCO2)c1ccc(Cl)cc1,.,?,.,28
CCN(CC)C(=O)c1ccc(-c2nnc(Nc3ccc(C(=O)N(C)C)cc3)c3ccccc23)cc1,.,.,5.9µM,.
Cc1ccc(NC(=S)Nc2ccc(F)cc2)cc1C,.,.,?,.
COCCNC(=O)c1ccccc1NC(=O)c1ccccc1SC,.,.,.,.
O=c1[nH]c(-c2ccccc2)nnc1-c1ccccc1,.,.,.,18
Cc1cccc(CC(=O)Nc2ccc(C(=O)N3CCOCC3)cc2)c1,.,2.33µM,.,.
Cc1nnc(NCc2ccccc2)c2ccccc12,/,.,.,.
CN(CC(=O)N1CCOCC1)S(=O)(=O)c1cc(Cl)ccc1Cl,.,.,.,.
O=C(NCC1(N2CCOCC2)CCCCC1)c1ccc(S(=O)(=O)Nc2ccccc2F)cc1,.,?,?,.
COc1ccc(/C=N/NC(=O)c2cccc([N+](=O)[O-])c2)cc1OS(=O)(=O)c1ccc(C)cc1,.,.,?,.
Cc1ccc(N(C(=O)Cn2nnc(-c3cccs3)n2)C(C(=O)NC2CCCC2)c2ccncc2)cc1 (stereo unspecified),.,.,?,.
CC1CCCN(C(=O)CN(C)S(=O)(=O)c2ccc3c(c2)c(=O)n(C)c(=O)n3C)C1 (stereo unspecified),.,.,?,.
OCC[C@H]1C[C@@H](O)[C@H](O)[C@@]2(Cc3ccccc3O2)O1,/,.,.,/
O=C(CCCC(=O)N(c1cccc(F)c1)C(C(=O)NC1CCCC1)c1ccc(O)cc1)Nc1ccccn1 (stereo unspecified),.,.,?,.
CCCCN(CC)CCCNC(=O)c1cn(-c2ccc(OC)cc2)c(=O)c2ccccc12,.,7.4µM,.,.
COc1ccccc1C(=O)Nc1ccnn1C1CCN(Cc2ccc3nonc3c2)CC1,.,?,?,.
O=C(CNC(=O)CNC(=O)c1ccc(Cl)cc1Cl)NCc1cccc(Cl)c1,.,.,.,.
CCc1ccc2[nH]c3nc(SCC(=O)NCC4CCCO4)nnc3c2c1 (stereo unspecified),.,.,.,.
Cc1ccc(NS(=O)(=O)c2cc([N+](=O)[O-])ccc2NNC(=S)Nc2cc(C)ccc2C)c(C)c1,.,9.28µM,14.7µM,.
COc1cc2nc(N3CCN(C(=O)[C@H]4COc5ccccc5O4)CC3)nc(N)c2cc1OC,.,3.7µM,3.7µM,.
COc1cccc(NC(=S)N/N=C2\CC3CCC2(C)C3(C)C)c1 (stereo unspecified),78.0,?,10.4µM,41.0
Cc1cc(N2CCCC2=O)c(N)cc1N,.,/,.,.
SMILES,Shiga inhibitor,Pf growth 96h,Pf growth 48h,CHX counter
CNC(=S)N/N=C/c1c(C)cccc1Cl,.,13.1µM,.,.
N#C/C(=N\Nc1ccc([N+](=O)[O-])cc1)C(=N)N1CCOCC1,68.8,.,.,45.8
CCOC(=O)c1nc2nc(-c3cccs3)cc(C(F)(F)F)n2n1,.,8.3µM,.,.
O=C(Nc1cccc(C(=O)N2CCOCC2)c1)c1ccccc1,.,5.22µM,.,.
COC(=O)C1=C(CN2CCN(C)CC2)NC(=O)NC1c1cc(C)ccc1C (stereo unspecified),.,/,?,.
CCN(c1ccc(OC)cc1)S(=O)(=O)c1nnc(NC(=O)COc2ccccc2)s1,.,?,.,.
Cc1cc(N2CCC(C(=O)NC3CCCCC3)CC2)nc(-c2ccccc2)n1,.,?,.,.
O=C(CSc1nnc(Cc2ccccc2)o1)c1ccc(F)cc1,.,.,.,8.0
O=C(NCc1ccccn1)c1ccc(OC2CCN(Cc3ccccc3O)CC2)cc1,.,?,?,.
CC(NC(=O)COc1cc(=O)n(C)c2ccccc12)c1ccc2c(c1)OCCO2 (stereo unspecified),.,8.28µM,.,.
COC(=O)c1c(-c2ccccc2)csc1NC(=O)c1ccco1,153,.,.,71
COc1ccc(NC(=O)CSc2nnc(C)s2)cc1S(=O)(=O)N1CCOCC1,/,10µM,.,/
CN(CC(=O)Nc1ccc(Cl)c(C(F)(F)F)c1)C(=O)/C=C/c1ccco1,37,.,.,.
CSc1ccccc1OCc1cc(C(=O)N(C)Cc2ccc(C)o2)no1,79,?,.,54
CC1CCCCC1NC(=O)c1cccc(N2C(=O)C3C4C=CC(C4)C3C2=O)c1 (stereo unspecified),.,.,.,.
COc1ccc(CNC(=O)CSc2nc3ccc(OC)cc3[nH]2)cc1,.,.,.,.

# From PubChem BioAssay
